# Source: the supplement of paper PMC6555819
# Tested on: RARb homodimer (NR concentration 270 nM)
# Assay: PBM binding z-score (relative to random genomic background probes); higher = stronger binding; sequences stand for … in GC…GCGATTGACAGCGTAGAATGAAGG
# Method in brief: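 Custom Agilent 4×180K protein-binding microarrays carried double-stranded probes. Their 34-nt variable regions held direct-repeat seeds, single-nucleotide variants, half-site ablations and random human genomic background sequences. Arrays were incubated 1 h with ligand-free nuclear receptor dimers in PBS pH 7.4, 2% milk, 0.02% Triton X-100, 1 mM DTT, 0.2 mg/mL BSA and 0.4 mg/ml salmon testes DNA. Antibodies against each partner (one per run) detected binding, and scanned fluorescence was regression-normalized. Binding z-scores use random background probes as reference.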
row,Sequence,PBM binding z-score
1,AGTCAAAGTTCATCCAGGTAACGTAAGATATGCT,3.81
2,CCGACTGGGGCTGAAAGGTTACCATACCATCCGG,1.92
3,GCGACTGGGGCATCAGCACGTTACCATAACTTAA,0.000503
4,ATATGTAGGTTATCGGGTCATTCCGTTTGCGCAT,3.06
5,CGTCAAAGTTCAGCTAAGGTAACGTAAAGCACGC,3.8
6,CCTACTGGGCCATCAGGTCATTGAAATCAACGTT,2.46
7,CCTCGGAGGACAACAGGAGGTCAGAGCAGCCAGA,3.68
8,CCGACTGCGGCAAAGGTTACCATACTCAGTACGA,2.07
9,TGATATAGGTAATACAGGTGAAAGTCGGCATCTA,0.513
10,CGTCCAAGGTGAGCAGGTCAGTGAAAGCGACGTG,2.7
11,CCTACTGGGCCAAAAAAGTCATTGATGCCGATAA,-0.0259
12,GCAGACAGGTGAAAGGCAGGTAACTCAGGGTGGC,0.611
13,CCAGACAGGTGAGAAGGTAGCTCAGCCTCGATTA,0.12
14,CGTCCAAGGTCAGAGAGGTCAGTTAATGCCGAGT,5.24
15,ATCGAAAGGTCGAGGTGAGTACAGAGAAAGGGAA,2.93
16,GCATATAGGTAATACAAGGAGAAAGTCCGATTGT,-0.449
17,TCGTGTAGATCAAAGGTTAAGAAAGCCGAAGCCT,1.47
18,CTCGAAAGGTTGGTTGAGGTGAGTATACGGATAA,1.12
19,CAAACTAGGTCAAGGTCGAAGTCGGTTTGTGCCA,3.74
20,ATATGTAGGTTGGCTGGGGTCATTCAGACTAGGC,3.37
21,TCTTGTAGATCATCAGGTTAAGAAAGCTGGCCAA,0.398
22,CGTCCAAGGTCAAAGGTTAGTGAAGAGATGACGG,4.34
